Source: PubChem BioAssay (National Center for Advancing Translational Sciences (NCATS))
Rows were chosen to be rich in hits. Some 1.3% of all compounds tested hit in one or more screens of this group.
RXFP1 antag: RXFP1 (human) relaxin receptor antagonism; 350,000 compounds, 0.59% hits; HEK293-RXFP1, relaxin-stimulated cAMP HTRF, 30 min; hits give low values; activity change, negative = inhibition, % at 57.5 µM;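 active means activity change of -60% or lower, but not beyond a set lower limit; inconclusive means change between -60% and -40%, or beyond the set limit; inactive means change above -40%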; further: on the % scale 0 is the no-effect control and ±100 the full control effect
Target sequence (Q9HBX9 whole entry, looked up): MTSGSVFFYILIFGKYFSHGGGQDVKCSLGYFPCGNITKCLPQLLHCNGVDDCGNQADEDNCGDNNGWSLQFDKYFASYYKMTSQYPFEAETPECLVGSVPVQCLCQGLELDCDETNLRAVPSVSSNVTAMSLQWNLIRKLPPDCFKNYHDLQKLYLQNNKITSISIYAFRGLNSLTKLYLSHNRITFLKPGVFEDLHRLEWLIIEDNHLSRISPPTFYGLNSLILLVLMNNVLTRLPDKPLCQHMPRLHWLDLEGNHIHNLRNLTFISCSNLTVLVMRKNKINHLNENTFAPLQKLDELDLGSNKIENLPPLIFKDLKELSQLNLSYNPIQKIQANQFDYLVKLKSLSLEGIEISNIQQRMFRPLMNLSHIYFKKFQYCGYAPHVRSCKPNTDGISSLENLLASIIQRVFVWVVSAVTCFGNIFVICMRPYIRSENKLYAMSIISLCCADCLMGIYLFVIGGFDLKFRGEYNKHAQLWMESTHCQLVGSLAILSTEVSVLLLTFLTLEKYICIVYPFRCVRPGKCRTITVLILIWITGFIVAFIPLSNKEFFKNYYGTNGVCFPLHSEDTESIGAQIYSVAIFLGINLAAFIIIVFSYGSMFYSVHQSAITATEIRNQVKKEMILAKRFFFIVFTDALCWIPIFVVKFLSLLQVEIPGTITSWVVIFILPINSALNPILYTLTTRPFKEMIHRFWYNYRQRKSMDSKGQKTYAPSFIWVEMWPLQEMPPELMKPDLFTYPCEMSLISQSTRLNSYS
gsp ag: gsp mutant agonism; 340,000 compounds, 0.13% hits; AID 624287; Potency, µM (top dose mostly 76.9 µM), inactives show top-dose activation (cAMP increase), hits mostly activators; gsp mutant cells, cAMP HTRF, 30 min; active means well fitted activation curve with a large enough effect; inconclusive means small, poorly fitted or top-dose-only effect, or another doubt; inactive means no such curve, though single readings can be large or run the other way; cell line not stated here;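 further: phosphodiesterase inhibitor Ro 20-1724 added with compounds to block cAMP breakdown; potency means the concentration at half of the fitted maximal effect; nearly all actives have a fitted effect of over 60% in size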
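Cells stably selected in G418 were plated at 2000/well, grown 16-24 hr, then given compounds in DMSO with the PDE inhibitor […] (300 uM solution added) for 30 min at 37C; cAMP was read by HTRF.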
gsp antag: antagonists of gsp mutant (McCune-Albright syndrome); Potency, µM (highest dose often 76.9 µM), for inactives: top-dose activity change, negative = inhibition, usual class: inhibitors; gsp-mutant cells, cAMP HTRF, 30 min; AID 624288; 340,000 compounds, 0.4% hits; calls by dose curve; cell line not stated here;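 further: intracellular cAMP measured with PDE inhibitor Ro 20-1724 present during compound exposure; potency means the concentration at half of the fitted maximal effect; on the % scale 0 is the no-effect control and ±100 the full control effect; nearly all actives have a fitted effect of over 65% in size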
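G418-selected cells were plated in DMEM/10% FBS for 16-24 h at 37C, then treated with compounds plus the PDE inhibitor […] (300 uM solution added) for 30 min at 37C. Intracellular cAMP was measured by HTRF after 30 min lysis at room temperature.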
Akt phos inh: inhibitors of Akt phosphorylation; activity change, % for hits at 50 µM; AID 651550; Neuro2A IGF-stimulated pAkt S473 HTRF, 20 min; hits give low values; 360,000 compounds, 0.32% hits; in the data active means activity change below about -80%; inconclusive means mostly about -51% to -80%; further: on the % scale 0 is the no-effect control and ±100 the full control effect
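Single-point screen (50 µM final compound) in Neuro2A cells stimulated 20 min with 6 nM IGF at 37 deg C. After lysis, Ser473-phosphorylated Akt read by HTRF (ex 330 nm, em 615/665 nm) as the 665/615 ratio.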
RXFP1 agonist: agonists of human relaxin receptor RXFP1. HEK293T-RXFP1 cAMP TR-FRET, 30 min; response scale: percent of porcine relaxin response, buffer zero. Potency, µM (highest dose often 57.5 µM), inactives show top-dose activation, hits mostly activators. 370,000 compounds, 0.3% hits; active means well fitted activation curve with a large enough effect; inconclusive means small, poorly fitted or top-dose-only effect; further: potency means the concentration at half of the fitted maximal effect; on the % scale 0 is the no-effect control and ±100 the full control effect; nearly all actives have a fitted effect of over 60% in size
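cAMP rise read by TR-FRET after 30 min, 37C compound exposure (up to 58 uM) in RXFP1-transfected HEK293 cells with Ro 20174 present. EC50 from Hill-equation fits, with 29 nM porcine relaxin as 100% and buffer as basal.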
* marks the source's active call; other numbers are inactive results; i = inactive; ? = inconclusive; · = no result given; [ ] = another dose, or the depositor's remark.

SMILES | RXFP1 antag | gsp ag | gsp antag | Akt phos inh | RXFP1 agonist
O=C(CCc1nc2ccccc2s1)N1CCN(c2ccccc2)CC1 | -1 | -9% | -13% | i | 2%
O=C(CSc1nc2ccccc2o1)Nc1nncs1 | -2 | -5% | -1% | -116%* | 0%
CC(=O)Nc1ccc2[nH]c3ccccc3c2c1 | -7 | -43% | 0% | i | 1%
O=C1CC(N2CCC(c3nc4ccccc4s3)CC2)C(=O)N1Cc1ccccc1 (stereo not given) | -15 | 6% | 35µM* | · | 1%
CCOC(=O)Cc1csc(N/N=C/c2cccc([N+](=O)[O-])c2)n1 | -1 | 20%[15.4 µM] | -3% | i | -1%
O=C(Nc1ccc(Br)c2cccnc12)c1cccc2ccccc12 | · | · | · | · | 2%
Cc1cccc(Cl)c1NC(=O)N1CCN(c2ccnc3cc(Cl)ccc23)CC1 | -4 | 23% | 28µM* | i | 3%
O=C(Nc1ncc2c(n1)-c1ccccc1CC2)c1ccc(F)cc1 | -6 | ? | -6% | -120%* | -3%
O=C(CC1C(=O)N(c2ccccc2)C(=O)N1CCC1=CCCCC1)Nc1ccc(F)cc1 (stereo not given) | · | · | · | · | 1%
COC(=O)N/N=C/c1ccc([N+](=O)[O-])o1 | -1 | -30% | 1% | -115%* | 0%
COCC(C)NC(=O)c1cccc(Cl)c1 (stereo not given) | 4 | 2% | 12% | -114%* | 2%
CC(=O)Nc1cc2c3c(c1)CC(=O)N3CCC2 | 10 | -6% | 50µM* | · | 3%
CCn1nnnc1SCC(=O)c1ccc2c(c1)OCCO2 | -6 | -28% | 6% | -104%* | 2%
COc1ccc(-c2cc(C(F)(F)F)n3ncc(-c4ccccc4)c3n2)cc1 | 6 | · | · | · | 5%
Clc1ccc(Nc2nnc(Cc3ccncc3)c3ccccc23)cc1 | -22 | · | · | · | ·
Cc1ccc(NC(=O)N2CCN(C(=O)c3nsc4ccccc34)CC2)cc1C | -24 | · | · | · | -1%
Cc1cc2oc(=O)cc(CN3CCN(Cc4ccccc4)CC3)c2cc1Cl | 1 | -1% | -13% | -111%* | 1%
CCC(C)NC(=O)C(Cc1ccccc1)NS(=O)(=O)c1ccc2c(c1)CCC(=O)N2 (stereo not given) | -71* | 11% | 3% | i | -1%
Cc1cccc(OC(C)C(=O)Nc2ncn[nH]2)c1 (stereo not given) | 0 | · | · | · | -1%
CCCCN(CCO)c1ncnc2sc(-c3ccccc3)cc12 | -65* | 23% | -9% | i | 8%
CC(=O)Nc1ccc(N(C)C)cc1[N+](=O)[O-] | -22 | -61% | -31% | -109%* | -1%
CCCCn1c(C(C)NC(=O)c2cccs2)nc2ccccc21 (stereo not given) | -7 | -46% | 10% | -103%* | 1%
Cn1cc(S(=O)(=O)N2CCCC2)cc1C(=O)Nc1ccc(C(F)(F)F)cc1 | 9 | · | · | · | -2%
CC(C)c1ccc(NC(=O)CSC2=Nc3ccccc3C3=NC(CC(=O)NC4CCCCC4)C(=O)N23)cc1 (stereo not given) | -40 | · | · | · | 0%
COc1ccc(CNCCC(c2ccc3c(c2)OCO3)c2ccccc2OC)cc1 (stereo not given) | -72* | · | · | · | 0%
Nc1ccn([C@@H]2O[C@H](CO)[C@@H](O)C2(F)F)c(=O)n1 | -8 | · | · | · | ·
CCN1CCOC(=O)C1CC(=O)Nc1cc(C)cc(C)c1 (stereo not given) | -7 | · | · | · | -4%
CC(C)NC(=O)C1CCN(C(=O)c2cc3sccc3n2Cc2ccc(Cl)cc2)CC1 | -2 | · | · | · | 5%
COC(=O)C1=C(C)NC(COC(N)=O)=C(C(=O)OC(C)C)C1c1cccc(Cl)c1Cl (stereo not given) | -25 | · | · | · | ·
COc1ccc(N=C2SCC(=O)N2CCc2ccc(OC)c(OC)c2)cc1 | 7 | -9% | -12% | i | 1%
